Screening results as filed in PubChem BioAssay.
A selection: hits, their analogues and other compounds. The true share with any hit is near 3.2%.
GoLoco inh red: blocks human Gai1 binding to RGS12 GoLoco peptide, red readout; Gai1:RGS12 GoLoco peptide FP, rhodamine, 10 min; Potency, µM (top dose mostly 61.6 µM), inactives show top-dose activity, negative = inhibition, actives largely listed as inhibitors; hit rate 0.44% among 230,000; AID 880; active = well fitted inhibition curve with a large enough effect, not every such curve was filed as active; inactive = no such curve, though single readings can be large or run the other way; also: nearly all actives have a fitted effect of over 30% in size
Tau fluor counter: counter-screen for tau fibril formation inhibitors; hit rate 0.93% among 280,000; Potency, µM (titrated, usually from 57.7 µM), for the others: at the highest dose activity change, negative = decrease; tau K18 P301L Alexa594 fluorescence, heparin fibrillization; also: nearly all actives have a fitted effect of over 55% in size
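Human tau K18 P301L (15 uM unlabeled, 0.24 uM Alexa 594-labeled) in 100 mM sodium acetate pH 7 with 20 uM heparin, 6 hr at 37 C. ThT 30 uM added, 1 hr ambient; Alexa 594 FP and total fluorescence read at 555/632 nm.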
Tau FP inhib: tau fibrillization inhibition (FP); K18 P301L tau heparin fibrillization, Alexa594 FP, 6 h; Potency, µM (highest dose often 57.7 µM), without a hit: top-dose activity, negative = inhibition, usual class: inhibitors; hit rate 0.39% among 280,000; also: nearly all actives have a fitted effect of over 55% in size
Target sequence (P10636 561-689 P618L limits assumed): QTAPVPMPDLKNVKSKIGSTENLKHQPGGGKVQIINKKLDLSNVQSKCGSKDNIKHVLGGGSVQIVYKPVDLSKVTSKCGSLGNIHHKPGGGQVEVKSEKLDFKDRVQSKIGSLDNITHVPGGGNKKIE
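K18 P301L tau (15 uM unlabeled/0.24 uM Alexa 594-labeled, final) + compound + heparin 20 uM final; 100 mM NaOAc pH 7; 6 hr 37 C; ThT 30 uM final added, 1 hr RT; FP ex 555/em 632 nm.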
Tau fibril ThT: tau fibrillization inhibition (ThT binding) | recombinant tau K18 P301L (four-repeat tau fragment), heparin-induced fibrillization, ThT fluorescence | Potency, µM (titrated, usually from 57.4 µM), without a hit: at the top dose activity, negative = inhibition, hits mostly inhibitors | hit rate 2.1% among 270,000; also: nearly all actives have a fitted effect of over 55% in size
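Heparin-induced (20 uM) aggregation of recombinant human K18 P301L tau, 15 uM unlabeled with 0.24 uM labeled, pH 7 acetate buffer, 6 hr at 37 C with compound. Fibrils quantified by 30 uM ThT fluorescence after 1 hr ambient incubation.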
TRb-SRC2 inh: TRbeta-SRC2 interaction inhibition. AID 1469. Potency, µM (doses to about 106 µM), without a hit: at the top dose activity change, negative = inhibition, usual class: inhibitors. hit rate 0.065% among 280,000. TRbeta-SRC2 peptide binding, fluorescence polarization; receptor liganded with 1 µM T3;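 also: plate controls were bound peptide for no effect and peptide without receptor for full effect; nearly all actives have a fitted effect of over 50% in size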
Target sequence (P10828 whole entry, looked up): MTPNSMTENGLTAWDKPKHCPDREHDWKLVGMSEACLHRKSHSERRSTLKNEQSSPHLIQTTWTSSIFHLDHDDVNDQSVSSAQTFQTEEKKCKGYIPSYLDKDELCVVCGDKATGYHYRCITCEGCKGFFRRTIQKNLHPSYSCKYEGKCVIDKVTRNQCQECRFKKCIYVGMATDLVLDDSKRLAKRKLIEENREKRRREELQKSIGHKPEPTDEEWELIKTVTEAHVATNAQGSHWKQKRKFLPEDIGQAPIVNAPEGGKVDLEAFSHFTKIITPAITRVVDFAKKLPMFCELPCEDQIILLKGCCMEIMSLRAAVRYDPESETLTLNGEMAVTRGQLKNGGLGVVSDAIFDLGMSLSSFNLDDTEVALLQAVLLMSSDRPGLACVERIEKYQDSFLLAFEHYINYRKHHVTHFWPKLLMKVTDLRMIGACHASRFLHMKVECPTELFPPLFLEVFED
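TRb LBD 0.6 uM + Texas Red SRC2 peptide 20 nM, 1 uM T3, Tris buffer w/ 5% DMSO; compound pinned, 5 h RT; FP read ex 555/em 632; normalized to unbound and bound controls.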
TexasRed fluor: Texas Red fluorescence interference in TRb-SRC2 counter-screen; hit rate 0.29% among 280,000; TRb/SRC2 Texas Red total fluorescence interference; Potency, µM (series often up to 106 µM), inactives show at the highest dose fluorescence change, negative = quenching; active = well fitted curve in either direction with a large enough effect; inconclusive = small, poorly fitted or top-dose-only effect
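Flags fluorescent or light-absorbing compounds by total fluorescence, S + 2P, at 555 nm excitation and 632 nm emission. Mixture: 20 nM Texas Red SRC2 peptide, 0.6 uM human TRb LBD, 1 uM T3, 5% DMSO; compound exposure 5 h at ambient temperature.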
* marks the source's active call; other numbers are inactive results; ? = inconclusive; . = no result given; ! = not confirmed by another sample; [ ] = remark or other dose. Unless noted, calls follow the shape of the dose curve; as a rule, active = well fitted curve in the direction sought with a large enough effect; inconclusive = small, poorly fitted or top-dose-only effect, or another doubt; inactive = no such curve, though single readings can be large; an effect the other way counts as inactive or inconclusive. Unless noted, % is scaled to controls: 0 for no effect and ±100 for the full control effect; potency is read from the fitted curve at half-maximal effect.

SMILES | GoLoco inh red | Tau fluor counter | Tau FP inhib | Tau fibril ThT | TRb-SRC2 inh | TexasRed fluor
CCN1C(=O)C2(c3ccccc31)c1c(oc3ccccc3c1=O)C(=O)N2CCOC (stereo unspecified) | . | -3% | 0% | -5% | 0% | 4%
C(=C\c1ccccc1)/C=N/Nc1nc2ccccc2[nH]1 | . | ? | 11% | 7.9µM* | 0% | -4%
COc1ccccc1NS(=O)(=O)c1cc(NC(=S)Nc2cc(C)cc(C)c2)ccc1Cl | 7% | 32µM*[quencher] | ? | -7% | -12% | ?
CCCCCC(O)/C=C/C=C\CCCCCCCC(=O)O (stereo unspecified) | 2% | -12% | -3% | -12% | -2% | -1%
Cc1nc(N)nc2ccccc12 | 5%[14.2 µM] | . | . | . | . | .
Cc1ccc(NC(=O)c2cnccn2)cc1S(=O)(=O)N(C)C | 0% | 1% | -14% | -3% | 4% | -2%
CC(C)N(C)CCOC(=O)/C=C/c1ccccc1 | -10% | 6% | -4% | 3% | 11%[53 µM] | -1%[53 µM]
CCOc1ccc(-c2c(C)nn3c(C)c(C(=O)NCc4ccc(Cl)cc4)cnc23)cc1OCC | . | -16% | 2% | -9% | -11% | 251µM*[quencher]
COC(=O)c1c(-c2cccs2)csc1NC(=O)COc1ccc(C)cc1 | . | -27% | -4% | ? | -26% | ?
COc1ccc(-c2nc(SCC(=O)Nc3ccc4c(c3)OCO4)c(-c3ccc(OC)cc3)[nH]2)cc1 | . | ? | 3% | -10% | -4% | -14%
CCCCCCCCCCCCC/C=C/[C@@H](O)C(CO)NC(C)=O (stereo partly specified) | 6% | -8% | -6% | -2% | -2% | -4%
N#C/C(=C\c1ccc(O)c([N+](=O)[O-])c1)c1nc2ccccc2s1 | 31% | ? | -1% | 2.2µM* | 12% | -26%
CCN(c1ccccc1)S(=O)(=O)c1ccc2[nH]cc(C(=O)NCc3ccc(C)cc3)c(=O)c2c1 | . | ? | 3.5µM* | 11% | -12% | -55%
CC(/C=C(\NC(=O)c1ccccc1)C(=O)N=Nc1c(O)[nH]c2ccc(C)cc12)=C\c1ccccc1 | -4% | ? | -3% | 20µM* | -6% | -4%
N#Cc1c(/N=C/c2cccs2)sc2c1CCCCC2 | 8% | -26% | -6% | 3.2µM* | -5% | -1%
O=[N+]([O-])c1ccc(-c2ccc(/C=N/c3c(-c4ccco4)nc4ccccn34)o2)cc1 | 57% | ? | 0% | 2.8µM* | 4% | 1%
O=C1OC(/C=C/c2ccccc2)=NC/1=C/C=C/c1ccccc1 | 3% | -3% | -13% | 16µM* | 5% | -4%
CCC(C(=O)Nc1ccc(C)c(Cl)c1)n1c(=O)c(-c2ccccc2NC(C)=O)nc2ccccc21 (stereo unspecified) | . | 1% | 6% | -4% | 2% | -1%
CCCn1c(-c2ccc(F)cc2)nc2c(NCCN(C)C)nc(C)nc21 | -3% | -5% | -10% | -1% | 0% | 0%
Cc1nc(NC2CCCCC2)c2nc(-c3ccccc3)n(CCN3CCCC3)c2n1 | 10% | -6% | -1% | -6% | 5% | -5%
Nc1c(O)ccc2c1C(=O)c1ccccc1C2=O | 116% | ? | ? | 14µM* | ? | ?
CCOc1ccccc1CNC(=O)C1CCN(C(=O)N2CCOc3ccc(Cl)cc32)CC1 | . | ? | ? | 32µM* | 1% | -34%
COc1ccc(NS(=O)(=O)c2cc([N+](=O)[O-])ccc2N/N=C\c2c(C)[nH]c3ccccc23)cc1 | 88% | 3.2µM*[quencher] | 6% | 2.5µM* | 1% | 0%
O=C(COc1ccccc1)Nc1ccc(S(=O)(=O)Nc2ncccn2)cc1 | 1% | 4% | -3% | 3% | 2% | 0%
Fc1cccc2sc(Nc3nc4cc5c(cc4s3)OCCO5)nc12 | -2% | 14µM*[quencher] | -5% | ? | -3% | -2%
SMILES | GoLoco inh red | Tau fluor counter | Tau FP inhib | Tau fibril ThT | TRb-SRC2 inh | TexasRed fluor
CN(C)c1ccc(-c2nccc(NCc3cccs3)n2)cc1 | -3% | . | . | . | . | .
Cc1cccc(NC(=O)Cn2c(=O)n(Cc3ccc(C(=O)NCc4ccc5c(c4)OCO5)cc3)c(=O)c3ccccc32)c1 | . | -15% | ? | 4% | 0% | -67%
CCCCCCCCN=C(N)c1ccc(C(=O)OCC2CCCCC2)cc1 | . | . | . | . | -8% | -1%
CCOc1ccccc1C(=O)Nc1cc(Cl)ccc1O | 7% | 18µM*[quencher] | ? | ? | 10% | -3%
CCCN1C(=O)/C(=C\C=C2/Sc3ccccc3N2CC)SC1=S | 316% | 17% | -4% | ? | ? | ?
COc1ccc(NC(=O)Nc2ccc3c(c2)N(C)C(=O)CS3)cc1OC | 34% | -5% | 6% | -6% | -1% | -1%
O=C(CSc1nnc(SCc2ccc(Cl)cc2)s1)N/N=C/c1c[nH]c2ccccc12 | -4% | ? | ? | 0% | 2%[53 µM] | 0%[53 µM]
Cc1[nH]c2ccccc2c1/C=N/NC(=O)c1cccc(S(=O)(=O)Nc2ccccc2Cl)c1 | 3% | 11µM*[quencher] | ? | ? | 3% | -21%
O=C(Nc1nc(-c2cc3ccccc3oc2=O)cs1)c1ccco1 | 23% | -12% | -14% | 1% | -3% | -3%
CCOc1cc(/C=N/Nc2ccc(C(=O)O)cc2)ccc1OC(=O)c1ccccc1C | 4% | 0.71µM*[quencher] | ? | . | 0% | -4%
CC(=O)c1ccc(NC(=O)CN2C(=O)/C(=C/C=C/c3ccccc3)SC2=S)cc1 | 14% | ? | 1% | ? | 0% | 2%
O=[N+]([O-])c1ccc(-c2cc(-c3ccc(Cl)cc3)n[nH]2)cc1 | -1% | ? | 6% | 1.1µM* | 2% | 1%
O=C1Nc2ccccc2/C1=N/N=C/c1cccc(O)c1 | 5% | ? | 2% | 11µM* | 0% | -9%
Cc1ccc(Cn2ncc(Cl)c(Cl)c2=O)cc1 | -5% | 5% | -4% | -7% | 9% | 0%
O=C(Nc1ccc2c(c1)OCO2)c1ccc(N2CCCC2)c([N+](=O)[O-])c1 | 7% | ? | 17% | 13µM* | -6% | -4%
CCOC(=O)C1=C(C)N=c2s/c(=C3/C(=O)Nc4ccccc43)c(=O)n2C1c1ccc(C)cc1 (stereo unspecified) | -3% | -3% | 3% | -6% | 8% | -3%
COc1cc([N+](=O)[O-])cc(/C=N\NC(=O)C2COc3ccccc3O2)c1O (stereo unspecified) | -3% | -26% | 0% | 10µM* | 1% | -5%
N#CC(=C(/N)Sc1ccccc1N)/C(C#N)=C(/N)Sc1ccccc1N | -1% | 25µM*[quencher] | . | 35µM* | 1% | -4%
Cc1cc2n(n1)C(c1c[nH]c3ccccc13)Nc1ccccc1-2 (stereo unspecified) | 11% | 25µM*[quencher] | 28µM* | ? | -4% | -2%
C/C(N)=C(/C#N)C(=O)COC(=O)c1cc(-c2ccc(Br)cc2)nc2ccccc12 | -17% | -8% | 4% | -7% | -11%[53 µM] | 22µM*[quencher]
Oc1c(Cl)cc(Cl)cc1C=Nc1ccc2c(c1)OCCO2 | 50% | -19% | -14% | 16µM* | 2% | -3%
